Experimental data reported in PubChem BioAssay (EPA / NIEHS).
Activity calls are given as the source filed them. Rule for the calls: active = hit-call score of the fitted dose curve at least 0.9, where 1 is the maximum; inactive = score below 0.9.

read-out: Pselectin, SELP (gene 6403); test: BSK_4H_Pselectin: BioMAP Diversity Plus: 4H Assay for Pselectin Biomarker Activity (AID 2283026); settings: primary human endothelial cells (HUVEC); actives raise or lower the signal
In short: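 Endothelial primary cells (human umbilical vein) are dosed, incubated 24 h, and assayed for surface P-selectin by ELISA; responses in either direction are fitted relative to the DMSO negative control.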

Structure (SMILES)	outcome	AC50
OCCCCO	inactive	–
CCOP(=S)(OCC)SCS(=O)(=O)C(C)(C)C	inactive	–
OCCN(CCO)CCO	inactive	–
c1ccc2sc(SNC3CCCCC3)nc2c1	inactive	–
O=C(N[C@H]1CN2CCC1CC2)c1ccc2c(c1)OCCO2	inactive	–
COCC(=O)N(c1c(C)cccc1C)[C@H](C)C(=O)OC	inactive	–
Cc1cc(C)cc(C)c1	inactive	–
CCOP(=O)(OCC)OC(=CCl)c1ccc(Cl)cc1Cl	–	35.3 µM (active)
c1ccc(-c2cccc(-c3ccccc3)c2)cc1	–	12.4 µM (active)
Nc1ccc(N)cc1	inactive	–
CN(C)C(=S)S	inactive	–
CCCCOC(=O)COC(=O)c1ccccc1C(=O)OCCCC	inactive	–
Cc1c([N+](=O)[O-])c(C)c([N+](=O)[O-])c(C(C)(C)C)c1[N+](=O)[O-]	inactive	–
CC(C)O.CC(C)O.OCCN(CCO)CCO.OCCN(CCO)CCO.[Ti]	inactive	–
N#Cc1cccnc1	inactive	–
Cc1ccccc1OP(=O)(Oc1ccccc1C)Oc1ccccc1C	–	8.88 µM (active)
CCCCCCCCCCCCc1cccc(S(=O)(=O)O)c1	inactive	–
O=C(O)C1(c2ccc3c(c2)OC[C@H](Cc2ccc(-c4ccccc4)cc2)[C@H]3O)CCCC1	–	27.1 µM (active)
Cc1cc(Cl)ccc1N	inactive	–
CCOC(=O)CCN(SN(C)C(=O)Oc1cccc2c1OC(C)(C)C2)C(C)C	–	23.2 µM (active)
C=CC(Cl)CCl (stereo not drawn)	inactive	–
CCC(C)(C#N)N=NC(C)(C#N)CC (stereo not drawn)	inactive	–
[Cl][Sn]([c]1ccccc1)([c]1ccccc1)[c]1ccccc1	–	0.0641 µM (active)
